This is a sample that favours compounds with a hit; in the whole collection about 12% have one here.
Pf growth 96h – P. falciparum growth inhibition at 96 hour, primary screen for plastid delayed-death inhibitors; P. falciparum luciferase reporter growth, 96 h; Potency, µM (series often up to 28.7 µM), without a hit: at the top dose activity change, negative = inhibition, usual class: inhibitors; 320,000 tested, 6.9% active; AID 504834; further: on the % scale 0 is the no-effect control and ±100 the full control effect
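Cell-based qHTS: luciferase-tagged P. falciparum in erythrocytes (2% hematocrit, 0.05% parasitemia final) incubated with compounds for 96 hours, 37 C, 5% CO2; luciferase detection reagent then added and luminescence measured.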
HCV inhibitor – HCV inhibition | 340,000 tested, 3.4% active | Potency, µM (series often up to 41.8 µM), inactives show at the top dose activity change, negative = inhibition, most hits filed as inhibitors | Huh7.5.1 HCVcc-Cre infection, luciferase reporter, 44 h; further: on the % scale 0 is the no-effect control and ±100 the full control effect
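Whole-lifecycle infectious HCVcc-Cre system; cells 1,000/well, compound then virus (~0.5 moi) added 4 h after plating, 44 h culture. Luciferase read 15 sec following 15 min substrate incubation, room temp.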
Pf growth 48h – inhibits P. falciparum growth in the first generation, 48 h; AID 504832; Potency, µM (titrated, usually from 28.7 µM), inactives show at the highest dose activity change, negative = inhibition, most hits filed as inhibitors; P. falciparum luciferase growth in erythrocytes, 48 h; 310,000 tested, 5.9% active; further: on the % scale 0 is the no-effect control and ±100 the full control effect
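Luminescence readout; reporter = integrated firefly luciferase in P. falciparum. RBC culture at 2% hematocrit, 0.1% parasitemia final, 37 C/5% CO2; decreased signal taken as growth inhibition.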
SARS PLP yeast – blocks SARS-CoV papain-like protease in a yeast assay; S. cerevisiae expressing SARS-CoV PLpro, growth rescue; 330,000 tested, 0.19% active; AID 485353; Potency, µM (titrated, usually from 32.9 µM), for the others: at the top dose activity, positive = growth rescue, hits mostly activators; calls by dose curve; further: 0% is about no effect; nearly all actives have a fitted effect of over 55% in size
AMA1 RON2 block – disrupts binding of P. falciparum AMA1 to RON2 | AlphaScreen AMA1-biotinylated RON2 peptide binding | Potency, µM (top dose mostly 58.2 µM), for inactives: at the top dose activity change, negative = inhibition, most hits filed as inhibitors | 360,000 tested, 0.2% active | AID 720542;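 further: 0% = vehicle wells and -100% = peptide control; nearly all actives have a fitted effect of over 45% in size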
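AMA1 (3D7) with his tag at 25 nM final met compounds first, then biotinylated RON2 peptide at 25 nM; detection used donor plus acceptor beads, 10 µg/mL apiece, read by AlphaScreen after 30 min at room temperature.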
NS1 function inh – blocks influenza NS1 protein function | Potency, µM (highest dose often 46.1 µM), for inactives: at the highest dose activity, positive = more growth | 270,000 tested, 0.4% active; calls by dose curve; further: actives are rising curves; nearly all actives have a fitted effect of over 50% in size
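A cell-based growth assay was used: compounds that relieve NS1-induced slow growth of budding yeast raise OD600. Assay medium was yeast nitrogen base with ammonium sulphate and -URA supplement, pH 6.0, with 2% galactose.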
The depositor's hits bear a star; ? = inconclusive; / = no result shown; [ ] = another dose, or the depositor's remark. Unless noted, the call rests on the fitted dose curve; in most records, active means well fitted curve in the direction sought with a large enough effect; inconclusive means small, poorly fitted or top-dose-only effect, or another doubt; inactive means no such curve, though single readings can be large; an effect the other way counts as inactive or inconclusive. Potency means the concentration at half of the fitted maximal effect.

SMILES	Pf growth 96h	HCV inhibitor	Pf growth 48h	SARS PLP yeast	AMA1 RON2 block	NS1 function inh
CCn1c(SCC(=O)Nc2cc(C(C)(C)C)nn2-c2ccccc2)nnc1-c1cccs1	?	15.8µM*	-13.2%	10.2%	30.2%	-9.8%
O=C(NN1C(=O)NC2(CCCCC2)C1=O)c1cc2cc(Cl)ccc2o1	/	3.8%	/	-0.9%	16.5%	/
CCOC(=O)c1sc(NCc2ccco2)c(-c2nc3ccccc3s2)c1N	?	10µM*	/	-3.4%	-10.5%	0.7%
O=C(Oc1cccc2cccnc12)c1ccccc1	-7.2%	/	?	/	/	/
COc1ccc([C@@]2(C(C)C)ON(c3ccccc3C(F)(F)F)C2=O)cc1	0.294µM*	?	0.329µM*	0.3%	41.6%	/
Cc1ccc(CN2C(=O)C(CC(C)C)Nc3ncnc(N4CCOCC4)c32)cc1 (stereo not given)	/	-3.5%	/	-1.4%	-5.0%	/
CSc1nccc(N2CCN(c3ccc(F)cc3)CC2)n1	11.7µM*	?	?	-69.5%	?	-2.8%
CCO[C@H]1OC(C(=O)N2CCN(Cc3ccc4c(c3)OCO4)CC2)=C[C@@H](c2cn(C(C)=O)c3ccccc23)[C@@H]1CCCO	7.38µM*	?	1.04µM*	1.0%	-17.7%	-7.0%
CCOC(=O)CNC(=O)C12CC3CC(C1)CC(c1ccc(C)cc1)(C3)C2	5.2%	7.8%	0.0%	0.5%	2.1%	-3.0%
C[C@@H]1CC=C[C@H]2[C@H]1C(=O)N(Cc1ccccc1)[C@H]2c1ccc(Br)cc1F	-87.7%	?	?	-15.0%	5.6%	-52.4%
CCOC(=O)N1CCN(C(=O)CC(C(=O)N2CCc3ccccc32)n2ccnc2)CC1 (stereo not given)	19.1%	16.7%	0.0329µM*	5.6%	-6.7%	-8.1%
CC(=O)c1ccc(-c2ccc([C@H]3[C@H]4C=CC[C@@H](C)[C@@H]4C(=O)N3Cc3ccccc3)c(F)c2)cc1	?	-23.3%[8.37 µM]	?	-2.7%	-14.2%	-0.1%
Oc1cc(CNCc2ccccc2)c(O)cc1CNCc1ccccc1	/	13.0%	/	/	13.6%	/
Cc1ccc(N(C(=O)c2ccc(S(=O)(=O)N3CCOCC3)cc2)C2C=CS(=O)(=O)C2)cc1 (stereo not given)	8.28µM*	16.0%	-11.0%	1.6%	38.6%	-12.0%
COc1ccc(/C=N/O)cc1COc1ccc(NC(C)=O)cc1	7.38µM*	?	7.3%	10.4%	-0.8%	6.5%
CCn1c(C)cc(/C=C2\NC(=O)N(Cc3ccc(Cl)cc3)C2=O)c1C	?	12.6µM*	?	1.0%	-2.0%	16.7%
O=C1C2ON(c3ccccc3)C(c3ccccc3F)C2C(=O)N1c1ccccc1 (stereo not given)	-0.4%	6.0%	9.3%	-5.0%	1.4%	-45.3%
O=C(Cc1ccc(S(=O)(=O)N2CCOCC2)s1)Nc1cc(C(F)(F)F)ccc1N1CCCC1	?	?	11.7µM*	0.1%	?	/
COc1ccc(NS(=O)(=O)c2ccc3ccccc3c2)c2ncccc12	10.9%	?	2.94µM*	0.9%	87.2%	-97.8%
Cc1onc(-c2c(Cl)cccc2Cl)c1-c1nnc(-c2ccc(Cl)cc2)o1	-47.9%	17.8µM*	?	0.6%	-25.9%	0.0%
COc1ccccc1CNC(=O)CSc1nn2c(=O)c(C(C)(C)C)nnc2s1	?	-10.6%	2.94µM*	13.0%	77.5%	0.1%
Cc1ccc(C2(C)NC(=O)N(CC(=O)Nc3cc(S(=O)(=O)N4CCCCC4)ccc3OC(C)C)C2=O)cc1 (stereo not given)	?	?	?	-1.9%	-3.5%	/
CCC(C)c1ccc(O)c(NC(=O)c2cncc(Br)c2)c1 (stereo not given)	-22.5%	?	1.04µM*	-11.7%	0.0%	-30.5%
CC(C)c1ccc2nc3sc(C(=O)N4CCc5ccccc5C4)c(N)c3cc2c1	68.4%	10µM*	5.9%	-2.9%	25.9%	?
Cc1ccc(C(=O)NNC(=O)c2ccc(S(=O)(=O)N3CCOCC3)cc2)cc1	30.5%	1.3%	10.9%	3.6%	9.1%	15.7%
SMILES	Pf growth 96h	HCV inhibitor	Pf growth 48h	SARS PLP yeast	AMA1 RON2 block	NS1 function inh
O=C(NCc1ccc2c(c1)OCO2)c1ccc(COc2cc(Cl)ccc2Cl)o1	6.57µM*	?	/	-10.2%	-8.0%	-5.8%
COC(CSc1nc(N)c2c3c(sc2n1)CN(C)CC3)OC	?	-11.1%	?	1.6%	-7.7%	7.8%
N#Cc1c(NCc2ccccc2)ccnc1NCc1cccnc1	-20.1%	7.08µM*	?	1.6%	18.6%	0.0%
CCCC(c1nnnn1CS(=O)(=O)c1ccc(C)cc1)N1CCN(C2CCCC2)CC1 (stereo not given)	7.2%	?	?	-0.9%	-5.7%	10.0%
COc1cccc(Oc2nc(-c3ccncc3)nc3ccccc23)c1	?	?	?	0.2%	-11.8%	-1.3%
CCc1nnc(NC(=O)CSc2nnc(-c3ccccc3O)n2CC)s1	?	7.1%	/	0.4%	15.9%	-9.3%
O=C(c1ccccc1)c1ccc2ccccc2c1	/	-5.2%	/	/	27.9%	/
CCOc1ccc(-c2nonc2NC(=O)c2ccco2)cc1OCC	?	-20.8%	0.37µM*	-0.2%	-10.9%	4.9%
O=C(Nc1cccc(C(=O)N2CCCCC2)c1)c1ccccc1Br	?	3.3%	-16.1%	0.3%	-12.0%	4.0%
NC(=O)C1CCN(c2nc(-c3cccc(Cl)c3)cs2)CC1	?	/	?	-15.4%	/	/
COc1ccc(NC(=S)N2CCN(S(=O)(=O)c3ccc(F)cc3)CC2)cc1OC	8.3%	-8.9%	?	4.2%	-16.7%	1.8%
O=C(c1ccccc1)N1CCN(S(=O)(=O)N2CCCCC2)CC1	39.9%	-15.3%	13.3%	1.6%	0.3%	?
CC1CCC(O)([C@](C)(C(=O)O)c2ccccc2)CC1 (stereo not given in full)	/	/	/	/	/	-1.0%
CC1(C)Cc2c(C#N)c(NCCc3ccccc3)nc(-c3ccco3)c2CO1	-0.6%[5.75 µM]	?	0.0%	-1.1%	8.0%	7.3%
CC(C)CC1NC(=S)N(Cc2ccccc2)C1=O (stereo not given)	9.28µM*	?	?	-15.0%	56.6%	18.4%
CCN(CC)S(=O)(=O)c1ccc(N2CCOCC2)c(NC(=O)CCC2CCCCC2)c1	?	-5.2%	8.28µM*	-18.4%	2.9%	13.9%
Cc1ccc(F)c(NC(=O)/C(C#N)=C(\O)c2ccc(C(C)(C)C)cc2)c1	46.1%	17.5%	60.8%	0.1%	-2.8%	/
CC1CC1C(=O)OCC(=O)N(C)c1c(N)n(Cc2ccccc2)c(=O)[nH]c1=O (stereo not given)	-7.3%	-4.0%	40.5%	2.9%	21.1%	/

Screens from PubChem.
